The subject of one assay is Streptococcus suis HE06. Put plainly: percent growth relative to DMSO control; higher = less growth inhibition. To be noted: 10 µM; incubation time 18 h. The method, then:
(§1)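 CLSI broth microdilution: 5x10^4 CFU of Streptococcus suis (strain P1/7 or HE06) incubated with 10 µM Pathogen Box compound in cation-adjusted Mueller Hinton broth, 37 °C, 5% CO2, 18 h. Growth read as OD600 and expressed as percent of the DMSO-treated control (100%); mean ± SD of three independent experiments.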

The next assay concerns Streptococcus suis P1/7. Described as above. To be noted: 10 µM; incubation time 18 h. Here is the method:
as §1

± gives the standard deviation.

With `CC(C)(C)c1ccc(N[C@@H]2CCCC[C@H]2NC(=O)c2ccco2)cc1`, the percent growth was found to be 104 ± 7.9% with Streptococcus suis HE06 and 78.1 ± 19% with Streptococcus suis P1/7.
In the case of `COc1ccc(-c2cc(NC(=O)c3ccc(F)cc3Cl)ccc2OC)cc1`, the figures for the percent growth in the assay on Streptococcus suis HE06 and with Streptococcus suis P1/7 were 89.4 ± 3.4% and 96 ± 31%, respectively.
On to `CC(=O)NC[C@H]1CN(c2ccc(N3CCSCC3)c(F)c2)C(=O)O1`, for which the percent growth with Streptococcus suis HE06 amounted to 3.44 ± 3.9%; in the assay on Streptococcus suis P1/7, 2.2 ± 3.8%.
For `O=C(c1ccc(NCCO)cc1)C1C[C@H]1c1ccc(Cl)cc1` (some centres not stated), in that order: 147 ± 53% and 67 ± 24%.
In the case of `N#CCN(CCCCN1CCN(c2ccc(F)cc2)CC1)C(=O)OCc1ccccc1`, the percent growth was 93.7 ± 14% in the assay with Streptococcus suis HE06 and 75.8 ± 19% in the assay with Streptococcus suis P1/7.
As for `CCOc1ccccc1C(=O)Nc1cccc(-c2nc3ncccn3c2C)c1`, the values for the percent growth in the assay on Streptococcus suis HE06 and in the assay on Streptococcus suis P1/7 were 88.1 ± 24% and 71.6 ± 8.8%, respectively.
In the case of `O=C(Nc1nc(-c2ccccn2)cs1)c1cncn1-c1ccccc1`, the percent growth in the assay on Streptococcus suis HE06 is 13.4 ± 19%; in the assay on Streptococcus suis P1/7, 5.15 ± 6.6%.
For the molecule `CC(c1cc(Cl)cc(Cl)c1)N(C)c1ncc2c(N)nc(N)nc2n1` (configuration not stated), the values for the percent growth with Streptococcus suis HE06 and with Streptococcus suis P1/7 were 84.7 ± 21% and 57.6 ± 42%, respectively.
Regarding `Cc1ccc(C(=O)Nc2ccc(S(=O)(=O)O)c3cc(S(=O)(=O)O)cc(S(=O)(=O)O)c23)cc1NC(=O)c1cccc(NC(=O)Nc2cccc(C(=O)Nc3cc(C(=O)Nc4ccc(S(=O)(=O)O)c5cc(S(=O)(=O)O)cc(S(=O)(=O)O)c45)ccc3C)c2)c1`, the percent growth with Streptococcus suis HE06 came to 78.7 ± 8.8%; with Streptococcus suis P1/7, 85.9 ± 15%.
For `C[C@@H]1[C@H](O)[C@@H](C)/C=C/C=C/C=C/C=C/C=C/C=C/C=C/[C@H](O[C@@H]2O[C@H](C)[C@@H](O)[C@H](N)[C@@H]2O)C[C@@H]2O[C@](O)(C[C@@H](O)C[C@@H](O)[C@H](O)CC[C@@H](O)C[C@@H](O)CC(=O)O[C@H]1C)C[C@H](O)[C@H]2C(=O)O`, in that order: 97.2 ± 8.6% and 92.3 ± 14%.
With `CC(C)NCC(=O)Nc1cccc(C(=O)Nc2cccc(C(F)(F)F)c2)c1`, the percent growth was 104 ± 4.8% in the assay on Streptococcus suis HE06 and 125 ± 65% in the assay with Streptococcus suis P1/7.
With `COc1cccc(OCC(=O)c2ccc(Br)cc2)c1`, the percent growth in the assay on Streptococcus suis HE06 amounted to 57.7 ± 50%; with Streptococcus suis P1/7, 81.9 ± 9.6%.
With `Cc1nc(-c2ccccn2)nc(N(C)CCc2ccccc2)c1Cl`, the results for the percent growth in the assay on Streptococcus suis HE06 and in the assay with Streptococcus suis P1/7 were 9.53 ± 8.4% and -0.0636 ± 0.11%, respectively.
Take `CC(C(=O)N1CCCC1)N1CCN(S(=O)(=O)c2ccc(C(C)(C)C)cc2)CC1` (configuration not stated): the results for the percent growth in the assay with Streptococcus suis HE06 and in the assay on Streptococcus suis P1/7 were 84.8 ± 24% and 63.4 ± 27%, respectively.
With `Nc1ccc2ncnc(Nc3ccc(OCc4cccc(F)c4)c(Cl)c3)c2c1`, the percent growth in the assay with Streptococcus suis HE06 worked out at 111 ± 9.4%; in the assay on Streptococcus suis P1/7, 81.2 ± 18%.
As to `CCCS(=O)(=O)N1CCC(CO)(Cc2ccccc2C(F)(F)F)CC1`, the percent growth with Streptococcus suis HE06 came out at 99.2 ± 19%; in the assay on Streptococcus suis P1/7, 82.4 ± 27%.
Turning to `COc1ccc(-c2cncc3ccc(C(=O)NCCCn4ccnc4)nc23)cc1`, the percent growth with Streptococcus suis HE06 came to 103 ± 28%; with Streptococcus suis P1/7, 70.1 ± 27%.
With `COCC(C)NC(=O)CSc1ncnc2sc(-c3ccccc3)cc12` (configuration not stated), the percent growth in the assay on Streptococcus suis HE06 worked out at 95.4 ± 33%; in the assay on Streptococcus suis P1/7 it was 84.8 ± 13%.
Regarding `Cc1cc2ccccc2n1CC(=O)N1CC(C(=O)N2CCCCC2)Oc2ccccc21` (configuration not stated), the percent growth was 71.6 ± 13% with Streptococcus suis HE06 and 102 ± 19% with Streptococcus suis P1/7.
Turning to `CCCCN(CCCC)c1c(C#N)cc(S(=O)(=O)Nc2ccccc2)cc1C#N`, the percent growth is 86.6 ± 25% in the assay on Streptococcus suis HE06 and 69.8 ± 27% in the assay on Streptococcus suis P1/7.
Consider `CN1CCC(c2cc(-c3ccncc3)c(-c3ccc(F)cc3)[nH]2)CC1`, for which the percent growth amounted to 101 ± 13% in the assay with Streptococcus suis HE06 and 165 ± 140% with Streptococcus suis P1/7.
For the molecule `FC(F)(F)c1ccc(N(c2cccnc2)C2CCN(c3ccc(C(F)(F)F)cn3)CC2)cc1`, the percent growth in the assay with Streptococcus suis HE06 turned out to be 67.9 ± 13%; in the assay on Streptococcus suis P1/7, 61.4 ± 12%.
Regarding `c1cc(C2=NCCN2)cc(-c2cc(-c3ccc(C4=NCCN4)cc3)no2)c1`, the percent growth amounted to 103 ± 19% with Streptococcus suis HE06 and 88.8 ± 25% in the assay on Streptococcus suis P1/7.
In the case of `Cc1cc(OCC(=O)NCc2ccccc2)c2cc(Br)ccc2n1`, the percent growth came out at 94.8 ± 9.9% with Streptococcus suis HE06 and 176 ± 160% in the assay on Streptococcus suis P1/7.
For `C[C@H]1COc2c(N3CCN(C)CC3)c(F)cc3c(=O)c(C(=O)O)cn1c23`, the percent growth in the assay on Streptococcus suis HE06 amounted to 1.93 ± 0.63%; in the assay with Streptococcus suis P1/7, 1.55 ± 1.7%.
As for `COc1cncc(-c2cncc(N3CCN(c4ccncc4)CC3)n2)c1`, the figures for the percent growth with Streptococcus suis HE06 and with Streptococcus suis P1/7 were 87.2 ± 26% and 64.3 ± 15%, respectively.
Turning to `CCOC(=O)c1noc(N)c1-c1ccccc1`, the percent growth came to 107 ± 2.4% in the assay on Streptococcus suis HE06 and 113 ± 32% in the assay with Streptococcus suis P1/7.
For the molecule `Cc1cc(NC(=O)c2ccc(S(=O)(=O)N(Cc3ccccc3)C(C)C)cc2)no1`, the percent growth with Streptococcus suis HE06 turned out to be 105 ± 27%; in the assay with Streptococcus suis P1/7, 71.6 ± 30%.
Consider `COc1ccc(-c2cnc3ccc(NCc4ccc(S(N)(=O)=O)cc4)nn23)cn1`, for which the percent growth in the assay on Streptococcus suis HE06 came to 85.1 ± 6.3%; in the assay on Streptococcus suis P1/7, 89.2 ± 15%.
For the molecule `N=C(N)Nc1ccc(-c2ccc(-c3ccc(NC(=N)N)cc3Cl)o2)c(Cl)c1`, the percent growth was determined as 22.2 ± 37% with Streptococcus suis HE06 and 23.2 ± 34% in the assay with Streptococcus suis P1/7.
In the case of `O=C(Cn1ccnc1[N+](=O)[O-])NCc1ccccc1`, the percent growth in the assay on Streptococcus suis HE06 was determined as 79.1 ± 10%; with Streptococcus suis P1/7, 114 ± 48%.
Take `COc1ccc(C2CC(c3cccs3)=NN2C(=O)c2ccco2)cc1OC` (configuration not stated): the percent growth was 75.4 ± 3% in the assay on Streptococcus suis HE06 and 99.7 ± 26% with Streptococcus suis P1/7.
Turning to `c1ccc(Oc2ccc(-c3cc(C4CCOCC4)[nH]n3)cc2)cc1`, the percent growth in the assay with Streptococcus suis HE06 is 59.7 ± 17%; in the assay with Streptococcus suis P1/7, 49.6 ± 19%.
For the molecule `OCc1ccc(-c2cncc(Nc3cccc(Cl)c3)c2)cc1`, the percent growth in the assay on Streptococcus suis HE06 is 88 ± 13%; in the assay with Streptococcus suis P1/7, 69.8 ± 33%.
`c1ccc2c(c1)CN(CC1CC1)CC1(CCN(Cc3c[nH]c4cnccc34)CC1)O2`: the figures for the percent growth with Streptococcus suis HE06 and with Streptococcus suis P1/7 were 85.1 ± 15% and 91.8 ± 5.5%, respectively.
On to `Clc1ccc(CCNc2cc(-c3ccccc3)nc3ncnn23)cc1`, for which the results for the percent growth with Streptococcus suis HE06 and in the assay on Streptococcus suis P1/7 were 79.8 ± 10% and 81.5 ± 18%, respectively.

Values taken from the supplement of paper PMC7866885, “A novel bicyclic 2,4-diaminopyrimidine inhibitor of Streptococcus suis dihydrofolate reductase” (PeerJ, 2021).
